Reference: publication PMC9838217, “Structure of SALL4 zinc finger domain reveals link between AT-rich DNA binding and Okihiro syndrome”
Changes are numbered by the printed parent chain.

Target: T1, SALL4 ZFC4 R900W (HT-SELEX) (Mus musculus, UniProt Q8BX22 870-940, R900W)
T1 sequence: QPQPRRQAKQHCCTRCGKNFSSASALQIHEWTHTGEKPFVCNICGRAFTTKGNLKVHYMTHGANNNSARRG
Test: HT-SELEX; high values mean tight binding
Conditions: protein: recombinant; vector His6-GST; dsDNA, one strand shown
In short: (§1)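 Recombinant mouse SALL4 zinc finger cluster 4 (residues 870–940, 1 µg), purified, was mixed with library DNA (1.5 µg in the first cycle, 200 ng thereafter) in 100 µl of buffer containing 10 mM Tris–HCl pH 7.5, 50 mM NaCl, poly(dI-dC) and DTT, and left for 10 min at room temperature. Complexes were captured on Ni2+ beads, washed, amplified by PCR and reselected for up to 6 cycles in triplicate, after which MiSeq sequencing and a 6-mer scan followed. Binding signal is the read fraction of each canonical k-mer, given as fold change relative to the starting random library.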

| Sequence | binding signal [fold-change vs cycle 0] |
| --- | --- |
| CGGCAA | 0.19 ± 0.00924 |
| CCCGCG | 0.0543 ± 0.006 |
| GCGGAC | 0.125 ± 0.0161 |
| CCGAGG | 0.251 ± 0.0139 |
| CGCCCG | 0.0459 ± 0.011 |
| CGGCTA | 0.246 ± 0.00516 |
| ACGCCC | 0.137 ± 0.0108 |
| GGCCCA | 0.126 ± 0.00969 |
| CGACCA | 0.322 ± 0.0112 |
| GACGCC | 0.116 ± 0.00704 |
| CCGCAC | 0.118 ± 0.0077 |
| AGCGCC | 0.0655 ± 0.00477 |
| CAGGCC | 0.16 ± 0.0134 |
| GCTAGC | 0.329 ± 0.0178 |
| CGTCCC | 0.238 ± 0.0171 |
| CGAGGC | 0.149 ± 0.0127 |
| CCACGC | 0.141 ± 0.0119 |
| AGACGC | 0.274 ± 0.0116 |
| AGGCCG | 0.104 ± 0.0123 |
| ACCCCC | 0.324 ± 0.0114 |

| Sequence | binding signal [fold-change vs cycle 0] |
| --- | --- |
| CGCTCA | 0.311 ± 0.0311 |
| CGACAG | 0.332 ± 0.0161 |
| AGCTGC | 0.284 ± 0.0104 |
| GGCTCA | 0.336 ± 0.00359 |
| AGCCAC | 0.315 ± 0.0294 |
| GGAGCC | 0.187 ± 0.00654 |
| GCGACA | 0.186 ± 0.0276 |
| ACCGCA | 0.267 ± 0.0189 |
| GCGTAC | 0.308 ± 0.00417 |
| CTGCGC | 0.08 ± 0.0196 |
| AAGGGC | 0.343 ± 0.00573 |
| GCCACA | 0.251 ± 0.0128 |
| GCGGAA | 0.245 ± 0.0256 |
| CGGACA | 0.354 ± 0.00613 |
| CAGCCG | 0.115 ± 0.00217 |
| GATGGC | 0.36 ± 0.0133 |
| AGGCAC | 0.34 ± 0.0246 |
| CGTGCA | 0.286 ± 0.00377 |
| CACCCG | 0.244 ± 0.0244 |
| ACGCGT | 0.28 ± 0.0448 |

Target: T2, SALL4 ZFC4 G921D (HT-SELEX) (Mus musculus, UniProt Q8BX22 870-940, G921D)
T2 sequence: T1 sequence with W31R, G52D
Test: HT-SELEX; high values mean tight binding
Conditions: protein: recombinant; vector His6-GST; dsDNA, one strand shown
In short: as §1

| Sequence | binding signal [fold-change vs cycle 0] |
| --- | --- |
| CGGCAA | 0.324 ± 0.0774 |
| CCCGCG | 0.134 ± 0.057 |
| GCGGAC | 0.239 ± 0.0553 |
| CCGAGG | 0.375 ± 0.0741 |
| CGCCCG | 0.128 ± 0.0586 |
| CGGCTA | 0.375 ± 0.0584 |
| ACGCCC | 0.25 ± 0.0577 |
| GGCCCA | 0.245 ± 0.0696 |
| CGACCA | 0.456 ± 0.0665 |
| GACGCC | 0.225 ± 0.0674 |
| CCGCAC | 0.22 ± 0.0597 |
| AGCGCC | 0.179 ± 0.0733 |
| CAGGCC | 0.277 ± 0.0643 |
| GCTAGC | 0.477 ± 0.0879 |
| CGTCCC | 0.351 ± 0.0721 |
| CGAGGC | 0.271 ± 0.0651 |
| CCACGC | 0.248 ± 0.0561 |
| AGACGC | 0.405 ± 0.0774 |
| AGGCCG | 0.216 ± 0.0702 |
| ACCCCC | 0.419 ± 0.0596 |

| Sequence | binding signal [fold-change vs cycle 0] |
| --- | --- |
| CGCTCA | 0.445 ± 0.0603 |
| CGACAG | 0.469 ± 0.0472 |
| AGCTGC | 0.414 ± 0.0709 |
| GGCTCA | 0.477 ± 0.0634 |
| AGCCAC | 0.473 ± 0.0855 |
| GGAGCC | 0.319 ± 0.0566 |
| GCGACA | 0.338 ± 0.0565 |
| ACCGCA | 0.39 ± 0.0525 |
| GCGTAC | 0.455 ± 0.0643 |
| CTGCGC | 0.173 ± 0.0775 |
| AAGGGC | 0.488 ± 0.064 |
| GCCACA | 0.391 ± 0.0588 |
| GCGGAA | 0.373 ± 0.0585 |
| CGGACA | 0.472 ± 0.0628 |
| CAGCCG | 0.229 ± 0.0654 |
| GATGGC | 0.489 ± 0.0668 |
| AGGCAC | 0.486 ± 0.0565 |
| CGTGCA | 0.417 ± 0.0517 |
| CACCCG | 0.342 ± 0.0506 |
| ACGCGT | 0.366 ± 0.0637 |
